Assay outcomes as filed in PubChem BioAssay.
GPR151 ag: human GPR151 activation. Q8TDV0. PathHunter beta-arrestin GPR151 cells, luminescence. activation, % at 11.2 µM. 1% of 650,000 active. AID 1508602; in the data active = activation above about 4.9%;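 also: 0% = median of compound wells and 100% = cells with positive control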
MITF primary: blocks human microphthalmia-associated transcription factor. 0.91% of 650,000 active. inhibition, % at 2.6 µM. O75030. AlphaScreen MITF homodimerization, bead proximity signal. AID 1259374; in the data active = inhibition above about 50%;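 also: 0% = vehicle wells with protein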
FBW7 activator: activators of human E3 ligase FBW7; AlphaScreen FBW7–phospho-cyclin E peptide binding, activator screen; normalized activity (activation), % at 26.1 µM; AID 1259310; 0.13% of 650,000 active; in the data active = normalized activity above about 1.9%;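 also: purified mutant Fbw7 with reduced substrate affinity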
Target sequence (Q969H0 whole entry, looked up): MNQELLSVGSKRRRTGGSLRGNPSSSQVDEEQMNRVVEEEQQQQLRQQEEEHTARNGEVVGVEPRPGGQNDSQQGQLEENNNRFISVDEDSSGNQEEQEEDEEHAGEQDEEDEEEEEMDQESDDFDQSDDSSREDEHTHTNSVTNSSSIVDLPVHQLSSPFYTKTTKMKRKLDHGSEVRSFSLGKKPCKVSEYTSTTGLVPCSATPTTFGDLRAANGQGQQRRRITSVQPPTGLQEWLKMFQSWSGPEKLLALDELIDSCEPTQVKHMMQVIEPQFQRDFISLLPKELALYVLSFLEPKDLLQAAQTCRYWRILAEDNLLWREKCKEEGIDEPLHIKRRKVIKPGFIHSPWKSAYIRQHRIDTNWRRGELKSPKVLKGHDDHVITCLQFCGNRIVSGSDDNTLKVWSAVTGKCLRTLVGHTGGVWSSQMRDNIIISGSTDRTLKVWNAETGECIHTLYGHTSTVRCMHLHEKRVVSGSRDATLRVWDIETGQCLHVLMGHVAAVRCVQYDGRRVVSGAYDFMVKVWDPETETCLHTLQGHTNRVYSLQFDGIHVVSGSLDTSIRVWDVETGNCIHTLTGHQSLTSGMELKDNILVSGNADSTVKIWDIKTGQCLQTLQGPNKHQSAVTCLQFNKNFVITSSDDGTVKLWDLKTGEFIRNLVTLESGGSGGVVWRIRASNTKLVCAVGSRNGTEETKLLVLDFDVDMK
TEAD-YAP inh: TEAD-YAP interaction inhibition; HEK-TIYL cells, TEAD-Gal4/YAP UAS-luciferase luminescence; inhibition, % at 9.12 µM; 1.4% of 640,000 active; in the data active = inhibition above about 32%;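 also: 0% = median of test compound wells and 100% = reference inhibitor wells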
GPR151 conf act: human GPR151 activation, confirmation screen. shares compounds with GPR151 ag. GPR151 PathHunter beta-arrestin cells, luminescence, 90 min; % of EA-reagent control over plate median. activation, % at 11.2 µM. 6,700 tested, under 10 active;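 active = mean percent activation across replicates above the confirmation screen cutoff of 4.91%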
GPR119 counter: counter-screen for GPR151 activators: effect on human GPR119; shares compounds with GPR151 ag; GPR119 PathHunter beta-arrestin cells, luminescence, 90 min; 0 = compound-well median, 100 = enzyme-acceptor control; activation, % at 11.2 µM; 0.3% of 6,700 active;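 active = mean percent activation in the counterscreen above 29.09%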;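 also: counterscreen on off-target GPR119 to flag nonselective hits from the GPR151 activator screen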
* = called active by the depositor. Compounds with a hit are over-represented: about 3.5% of the library has one in this group of screens.

What do the screens show for `N#Cc1ccc(OCCOCCn2cncn2)cc1`?
GPR151 ag: 0; MITF primary: 18; FBW7 activator: 0; TEAD-YAP inh: 0

What do the screens show for `COc1ccc(-n2c(C)c(C(=O)O)c3cc(OC)c4ccccc4c32)cc1`?
GPR151 ag: 4.9*; MITF primary: 3; FBW7 activator: 0; TEAD-YAP inh: 16; GPR151 conf act: 0; GPR119 counter: 5

What do the screens show for `Cc1cc(-c2nnc(CCC(=O)N3CCN(C4CCCCC4)CC3)o2)no1`?
GPR151 ag: 1; MITF primary: 8; FBW7 activator: 0; TEAD-YAP inh: 6

Results for CCOc1ccc(S(=O)(=O)NCC(c2ccco2)S(=O)(=O)c2ccc(C)cc2)cc1 (stereo not drawn) ?
GPR151 ag: 8.4*; MITF primary: 11; FBW7 activator: 0; TEAD-YAP inh: 0; GPR151 conf act: -1; GPR119 counter: -11

Results for O=C(CCC(=O)N/N=C\c1ccccn1)N/N=C\c1ccccn1 ?
GPR151 ag: 1; MITF primary: 21; FBW7 activator: 0; TEAD-YAP inh: 10

What do the screens show for `Cc1nn2c(=O)/c(=C\c3cccnc3)sc2nc1=O`?
GPR151 ag: -2; MITF primary: 7; FBW7 activator: 0; TEAD-YAP inh: 4

Results for CN(C)c1ccc(-c2cnc3c(n2)[nH]c(=O)n3-c2ccccc2)cc1 ?
GPR151 ag: 6.0*; MITF primary: -1; FBW7 activator: 0; TEAD-YAP inh: -10; GPR151 conf act: -1; GPR119 counter: -7

What do the screens show for `Cc1c(C(=O)N2CCN(c3ccc(F)cc3)CC2)sc2ncn(Cc3cccc(F)c3)c(=O)c12`?
GPR151 ag: 1; MITF primary: -12; FBW7 activator: 0; TEAD-YAP inh: 5

How did Cc1ccc(-c2c(N3CCCCC3)c(=O)c2=O)cc1 do in these assays?
GPR151 ag: 6.8*; MITF primary: -3; FBW7 activator: 0; TEAD-YAP inh: 0; GPR151 conf act: 0; GPR119 counter: -11

How did CCSc1nc(-c2ccco2)nc2c1c(=O)n(C)c(=O)n2C do in these assays?
GPR151 ag: 6.3*; MITF primary: 16; FBW7 activator: 0; TEAD-YAP inh: 9; GPR151 conf act: 1; GPR119 counter: 6

What do the screens show for `CC1CCCCN1c1ncccc1C(=O)NC1CCCC1` (stereo not drawn)?
GPR151 ag: 6.4*; MITF primary: 30; FBW7 activator: 0; TEAD-YAP inh: -4; GPR151 conf act: 1; GPR119 counter: 4

How did CC(C)OCCCN1C(=O)c2oc3ccccc3c(=O)c2C12C(=O)N(C)c1ccccc12 (stereo not drawn) do in these assays?
GPR151 ag: 1; MITF primary: 5; FBW7 activator: 0; TEAD-YAP inh: 1

What do the screens show for `CC(C)(C)CN1CCNC(=O)C1CC(=O)NC1CCCCCCC1` (stereo not drawn)?
GPR151 ag: 11*; MITF primary: 11; FBW7 activator: 0; TEAD-YAP inh: -13; GPR151 conf act: -1; GPR119 counter: -4

What do the screens show for `Cc1ccc(CNC(=O)c2cnc3c(c(C)nn3-c3ccc(F)cc3)c2Cl)cc1`?
GPR151 ag: 0; MITF primary: -15; FBW7 activator: 0; TEAD-YAP inh: 1

How did O=C(c1cc([N+](=O)[O-])ccc1Cl)N1CCOCC1 do in these assays?
GPR151 ag: 0; MITF primary: 6; FBW7 activator: 0; TEAD-YAP inh: 5

Results for CCCCCc1nnc(NC(=S)NC(=O)c2ccc(Br)cc2)s1 ?
GPR151 ag: 0; MITF primary: 5; FBW7 activator: 0; TEAD-YAP inh: -5

What do the screens show for `C=CCN1C(=O)C(CC(=O)Nc2cccc(C(C)=O)c2)SC1=Nc1ccc(OC)cc1` (stereo not drawn)?
GPR151 ag: 5.7*; MITF primary: -4; FBW7 activator: 0; TEAD-YAP inh: 5; GPR151 conf act: 0; GPR119 counter: 0

How did Cc1ccc(Nc2nc(N3CCCC3)nc(N3CCCC3)n2)cc1 do in these assays?
GPR151 ag: -1; MITF primary: 8; FBW7 activator: 0; TEAD-YAP inh: 5

Results for N#C/C(=C\c1cccc([N+](=O)[O-])c1)C(N)=O ?
GPR151 ag: 5.7*; MITF primary: 2; FBW7 activator: 0; TEAD-YAP inh: -3; GPR151 conf act: 0; GPR119 counter: 3

Results for CC1=C2C(O)C(=O)OC3CC4C(C)(C)C(=O)C=C[C@]4(C)C(CC1)[C@]23C (stereo partly drawn) ?
GPR151 ag: 6.0*; MITF primary: -3; FBW7 activator: 0; TEAD-YAP inh: -6; GPR151 conf act: 0; GPR119 counter: 7

How did O=[N+]([O-])c1ccc(-c2ccc(S(=O)(=O)N3CCOCC3)cc2)cc1 do in these assays?
GPR151 ag: 5.6*; MITF primary: 3; FBW7 activator: 0; TEAD-YAP inh: 9; GPR151 conf act: -1; GPR119 counter: -13

How did O=C(NCc1ccccc1)N(CCO)Cc1cc2cc3c(cc2[nH]c1=O)OCCO3 do in these assays?
GPR151 ag: -1; MITF primary: -9; FBW7 activator: 0; TEAD-YAP inh: -2

What do the screens show for `CSc1nsc(NC(=O)Cc2n[nH]c(=O)c3ccccc23)n1`?
GPR151 ag: -1; MITF primary: -4; FBW7 activator: 0; TEAD-YAP inh: -4

How did COc1cccc(/C=C/C(=O)Nc2ccc3nc(N4CCCCC4)cc(C)c3c2)c1OC do in these assays?
GPR151 ag: 5.4*; MITF primary: 0; FBW7 activator: 0; TEAD-YAP inh: -17; GPR151 conf act: 1; GPR119 counter: 10

How did Cn1c(SCC(N)=O)nnc1-c1cccc(C#N)c1 do in these assays?
GPR151 ag: -1; MITF primary: 8; FBW7 activator: 0; TEAD-YAP inh: -8

What do the screens show for `COC(=O)COc1ccc2c(C)c(C)c(=O)oc2c1C`?
GPR151 ag: -1; MITF primary: 8; FBW7 activator: 1; TEAD-YAP inh: 3

Results for C/C(=N\Nc1cc(N2CCOCC2)nc(C)n1)c1cccc([N+](=O)[O-])c1 ?
GPR151 ag: 5.2*; MITF primary: 9; FBW7 activator: 0; TEAD-YAP inh: -9; GPR151 conf act: 1; GPR119 counter: 4

What do the screens show for `COc1cc(-c2cn3c(NC(=O)c4cccs4)c(C)nc3cn2)cc(OC)c1OC`?
GPR151 ag: 5.3*; MITF primary: -6; FBW7 activator: 0; TEAD-YAP inh: -5; GPR151 conf act: 1; GPR119 counter: 11

Results for CC(=O)c1c(C)nnn1-c1nonc1C ?
GPR151 ag: 5.1*; MITF primary: 15; FBW7 activator: 1; TEAD-YAP inh: 8; GPR151 conf act: 1; GPR119 counter: -4
